# According to the supplement of paper PMC6411743:
# ± gives the standard deviation of the averaged measurements. Targets with the largest changes are over-represented here; the source holds about 6,500 in all.
# Assays:
# Test in all cases: NP40-soluble protein abundance relative to vehicle (solubility fold change) (ratio); higher = more soluble protein in presence of ATP
# [1] = target: A0A075B6F5|F5GXR6|Q8IUG5|Q8IUG5-2 (UniProt Q8IUG5)
# In short: (§1)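 Crude Jurkat lysate, prepared by Dounce homogenisation, was exposed to eight concentrations from 0.1 to 10 mM for 10 min at room temperature and then 3 min at 37 °C. Solubilisation used 0.8% NP40 with benzonase for 60 min at 4 °C, followed by ultracentrifugation and TMT labelling of the supernatant for LC-MS/MS. After vsn normalisation of intensities, each value is the fold change against the detergent-processed vehicle within each replicate, across three independent experiments.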
# [2] = target: A0A087WTM7|P04114 (UniProt P04114)
# In short: as §1
# [3] = target: T1, A0A087WV29|Q9H0A0 (UniProt Q9H0A0)
# T1 sequence (whole entry): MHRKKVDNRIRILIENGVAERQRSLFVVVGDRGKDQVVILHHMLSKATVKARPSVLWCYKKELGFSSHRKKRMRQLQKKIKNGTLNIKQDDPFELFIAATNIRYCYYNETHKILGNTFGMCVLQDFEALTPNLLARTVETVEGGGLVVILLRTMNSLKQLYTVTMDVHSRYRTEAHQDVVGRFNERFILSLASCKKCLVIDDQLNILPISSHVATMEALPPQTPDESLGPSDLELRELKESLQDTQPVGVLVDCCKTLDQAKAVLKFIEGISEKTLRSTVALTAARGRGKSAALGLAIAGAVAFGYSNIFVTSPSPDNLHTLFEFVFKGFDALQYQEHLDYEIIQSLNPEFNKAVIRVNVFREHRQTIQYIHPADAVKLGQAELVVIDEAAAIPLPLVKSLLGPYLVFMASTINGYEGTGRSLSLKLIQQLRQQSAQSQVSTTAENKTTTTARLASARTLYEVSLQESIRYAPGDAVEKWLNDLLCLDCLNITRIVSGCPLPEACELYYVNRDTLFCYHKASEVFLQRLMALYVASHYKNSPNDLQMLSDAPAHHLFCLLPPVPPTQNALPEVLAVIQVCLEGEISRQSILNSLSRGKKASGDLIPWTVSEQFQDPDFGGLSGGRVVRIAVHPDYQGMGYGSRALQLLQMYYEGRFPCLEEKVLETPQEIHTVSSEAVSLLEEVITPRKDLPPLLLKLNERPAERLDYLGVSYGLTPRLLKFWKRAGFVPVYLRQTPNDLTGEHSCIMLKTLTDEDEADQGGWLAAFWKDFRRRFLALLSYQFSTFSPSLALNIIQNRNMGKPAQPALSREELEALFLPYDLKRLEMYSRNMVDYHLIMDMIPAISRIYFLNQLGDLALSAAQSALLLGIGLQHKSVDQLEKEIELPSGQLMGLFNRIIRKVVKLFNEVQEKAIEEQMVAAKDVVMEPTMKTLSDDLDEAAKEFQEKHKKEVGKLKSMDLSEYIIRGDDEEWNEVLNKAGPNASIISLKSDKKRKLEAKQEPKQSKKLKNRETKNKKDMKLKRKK
# In short: as §1
# [4] = target: T2, A0A087WVA8|Q8IWB9|Q8IWB9-2 (UniProt Q8IWB9)
# T2 sequence (whole entry): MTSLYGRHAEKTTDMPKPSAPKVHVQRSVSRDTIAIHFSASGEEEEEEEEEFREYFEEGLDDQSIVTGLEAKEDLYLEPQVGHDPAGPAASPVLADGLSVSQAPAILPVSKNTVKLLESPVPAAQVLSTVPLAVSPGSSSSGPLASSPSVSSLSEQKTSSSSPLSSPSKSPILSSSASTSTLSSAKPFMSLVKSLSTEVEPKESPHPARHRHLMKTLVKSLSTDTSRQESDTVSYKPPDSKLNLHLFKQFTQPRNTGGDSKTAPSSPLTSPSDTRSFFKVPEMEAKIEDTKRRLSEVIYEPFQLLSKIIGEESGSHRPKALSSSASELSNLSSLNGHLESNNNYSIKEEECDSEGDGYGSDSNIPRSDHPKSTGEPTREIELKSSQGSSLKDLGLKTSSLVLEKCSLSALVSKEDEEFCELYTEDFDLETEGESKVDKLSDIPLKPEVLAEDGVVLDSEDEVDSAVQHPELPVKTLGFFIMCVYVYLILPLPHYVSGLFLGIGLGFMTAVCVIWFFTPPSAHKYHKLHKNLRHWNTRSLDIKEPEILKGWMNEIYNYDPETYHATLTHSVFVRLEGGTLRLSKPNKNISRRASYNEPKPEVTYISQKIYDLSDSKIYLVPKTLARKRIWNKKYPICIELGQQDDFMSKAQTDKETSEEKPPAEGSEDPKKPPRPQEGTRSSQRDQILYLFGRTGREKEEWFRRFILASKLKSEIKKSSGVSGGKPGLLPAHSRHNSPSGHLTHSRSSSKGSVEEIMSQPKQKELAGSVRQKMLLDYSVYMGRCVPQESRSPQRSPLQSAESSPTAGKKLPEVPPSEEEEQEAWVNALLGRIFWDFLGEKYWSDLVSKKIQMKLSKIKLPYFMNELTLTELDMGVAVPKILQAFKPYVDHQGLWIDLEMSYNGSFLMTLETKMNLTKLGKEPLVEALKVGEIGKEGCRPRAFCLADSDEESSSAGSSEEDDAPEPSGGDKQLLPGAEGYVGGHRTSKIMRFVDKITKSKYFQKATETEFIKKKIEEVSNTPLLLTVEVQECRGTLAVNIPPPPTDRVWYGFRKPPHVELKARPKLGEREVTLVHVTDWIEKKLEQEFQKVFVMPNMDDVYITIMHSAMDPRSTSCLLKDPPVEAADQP
# In short: as §1
# [5] = target: A0A087WWP8 (UniProt Q5VWQ0)
# In short: as §1
# [6] = target: T3, A0A087WWS1|Q96FV9 (UniProt Q96FV9)
# T3 sequence (whole entry): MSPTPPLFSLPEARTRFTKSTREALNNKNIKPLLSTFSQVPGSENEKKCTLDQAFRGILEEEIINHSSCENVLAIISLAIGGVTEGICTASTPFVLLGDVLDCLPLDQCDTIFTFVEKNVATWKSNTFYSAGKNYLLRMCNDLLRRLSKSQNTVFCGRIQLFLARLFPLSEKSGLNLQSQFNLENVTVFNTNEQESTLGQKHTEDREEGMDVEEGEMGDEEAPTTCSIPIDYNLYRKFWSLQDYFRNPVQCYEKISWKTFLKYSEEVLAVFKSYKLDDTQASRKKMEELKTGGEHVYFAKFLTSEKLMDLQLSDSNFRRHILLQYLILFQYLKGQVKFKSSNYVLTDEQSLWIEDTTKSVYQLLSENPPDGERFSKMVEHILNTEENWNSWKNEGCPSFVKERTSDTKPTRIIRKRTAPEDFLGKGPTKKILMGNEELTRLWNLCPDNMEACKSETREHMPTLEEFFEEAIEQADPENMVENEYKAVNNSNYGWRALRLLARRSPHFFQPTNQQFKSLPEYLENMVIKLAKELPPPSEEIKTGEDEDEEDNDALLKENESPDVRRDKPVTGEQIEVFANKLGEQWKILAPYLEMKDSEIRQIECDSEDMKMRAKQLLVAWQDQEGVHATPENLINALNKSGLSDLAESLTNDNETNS
# In short: as §1
# [7] = target: A0A087WXC5|O95299|H7C2X4 (UniProt O95299)
# In short: as §1
# [8] = target: A0A087WY00|F8W6H6|Q9Y4I1|Q9Y4I1-2|Q9Y4I1-3|G3V394 (UniProt Q9Y4I1)
# In short: as §1
# [9] = target: T4, A0A087WYG2|E9PFH7|Q9UPT6 (UniProt Q9UPT6)
# T4 sequence (whole entry): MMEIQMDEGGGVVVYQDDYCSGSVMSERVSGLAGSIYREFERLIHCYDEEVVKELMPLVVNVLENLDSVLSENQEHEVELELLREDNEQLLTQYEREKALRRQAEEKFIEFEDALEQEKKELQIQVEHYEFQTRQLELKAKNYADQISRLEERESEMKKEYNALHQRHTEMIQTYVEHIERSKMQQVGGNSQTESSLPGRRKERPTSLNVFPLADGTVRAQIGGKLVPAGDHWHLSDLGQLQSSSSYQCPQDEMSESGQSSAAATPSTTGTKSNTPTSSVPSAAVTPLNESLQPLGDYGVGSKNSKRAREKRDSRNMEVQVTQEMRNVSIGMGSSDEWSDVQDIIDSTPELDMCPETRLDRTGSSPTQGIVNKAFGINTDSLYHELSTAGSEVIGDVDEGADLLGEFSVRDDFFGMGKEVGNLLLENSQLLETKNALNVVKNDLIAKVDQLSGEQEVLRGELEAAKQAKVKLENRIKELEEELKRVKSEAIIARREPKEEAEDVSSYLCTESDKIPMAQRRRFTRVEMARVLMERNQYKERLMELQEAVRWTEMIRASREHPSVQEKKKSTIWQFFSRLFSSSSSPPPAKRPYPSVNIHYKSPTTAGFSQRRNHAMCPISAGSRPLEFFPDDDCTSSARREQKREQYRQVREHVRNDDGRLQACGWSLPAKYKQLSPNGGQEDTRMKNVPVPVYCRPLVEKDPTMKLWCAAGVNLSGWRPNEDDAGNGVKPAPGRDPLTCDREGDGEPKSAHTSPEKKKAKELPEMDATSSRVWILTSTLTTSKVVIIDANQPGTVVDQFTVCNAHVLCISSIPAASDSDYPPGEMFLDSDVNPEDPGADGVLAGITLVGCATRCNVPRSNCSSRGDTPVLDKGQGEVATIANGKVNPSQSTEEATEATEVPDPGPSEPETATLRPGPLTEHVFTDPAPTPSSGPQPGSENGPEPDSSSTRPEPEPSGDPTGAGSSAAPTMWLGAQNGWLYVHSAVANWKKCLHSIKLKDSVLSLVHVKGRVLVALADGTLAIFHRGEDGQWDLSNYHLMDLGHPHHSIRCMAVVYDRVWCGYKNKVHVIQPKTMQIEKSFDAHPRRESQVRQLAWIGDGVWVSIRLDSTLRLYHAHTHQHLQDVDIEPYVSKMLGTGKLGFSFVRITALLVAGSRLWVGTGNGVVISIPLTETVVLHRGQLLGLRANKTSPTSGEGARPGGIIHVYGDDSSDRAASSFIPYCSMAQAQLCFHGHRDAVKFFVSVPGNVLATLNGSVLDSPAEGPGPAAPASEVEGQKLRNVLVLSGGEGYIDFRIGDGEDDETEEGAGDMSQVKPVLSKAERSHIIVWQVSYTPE
# In short: as §1
# Sequence of A0A087WY00|F8W6H6|Q9Y4I1|Q9Y4I1-2|Q9Y4I1-3|G3V394 (Q9Y4I1 whole entry, one chain of several): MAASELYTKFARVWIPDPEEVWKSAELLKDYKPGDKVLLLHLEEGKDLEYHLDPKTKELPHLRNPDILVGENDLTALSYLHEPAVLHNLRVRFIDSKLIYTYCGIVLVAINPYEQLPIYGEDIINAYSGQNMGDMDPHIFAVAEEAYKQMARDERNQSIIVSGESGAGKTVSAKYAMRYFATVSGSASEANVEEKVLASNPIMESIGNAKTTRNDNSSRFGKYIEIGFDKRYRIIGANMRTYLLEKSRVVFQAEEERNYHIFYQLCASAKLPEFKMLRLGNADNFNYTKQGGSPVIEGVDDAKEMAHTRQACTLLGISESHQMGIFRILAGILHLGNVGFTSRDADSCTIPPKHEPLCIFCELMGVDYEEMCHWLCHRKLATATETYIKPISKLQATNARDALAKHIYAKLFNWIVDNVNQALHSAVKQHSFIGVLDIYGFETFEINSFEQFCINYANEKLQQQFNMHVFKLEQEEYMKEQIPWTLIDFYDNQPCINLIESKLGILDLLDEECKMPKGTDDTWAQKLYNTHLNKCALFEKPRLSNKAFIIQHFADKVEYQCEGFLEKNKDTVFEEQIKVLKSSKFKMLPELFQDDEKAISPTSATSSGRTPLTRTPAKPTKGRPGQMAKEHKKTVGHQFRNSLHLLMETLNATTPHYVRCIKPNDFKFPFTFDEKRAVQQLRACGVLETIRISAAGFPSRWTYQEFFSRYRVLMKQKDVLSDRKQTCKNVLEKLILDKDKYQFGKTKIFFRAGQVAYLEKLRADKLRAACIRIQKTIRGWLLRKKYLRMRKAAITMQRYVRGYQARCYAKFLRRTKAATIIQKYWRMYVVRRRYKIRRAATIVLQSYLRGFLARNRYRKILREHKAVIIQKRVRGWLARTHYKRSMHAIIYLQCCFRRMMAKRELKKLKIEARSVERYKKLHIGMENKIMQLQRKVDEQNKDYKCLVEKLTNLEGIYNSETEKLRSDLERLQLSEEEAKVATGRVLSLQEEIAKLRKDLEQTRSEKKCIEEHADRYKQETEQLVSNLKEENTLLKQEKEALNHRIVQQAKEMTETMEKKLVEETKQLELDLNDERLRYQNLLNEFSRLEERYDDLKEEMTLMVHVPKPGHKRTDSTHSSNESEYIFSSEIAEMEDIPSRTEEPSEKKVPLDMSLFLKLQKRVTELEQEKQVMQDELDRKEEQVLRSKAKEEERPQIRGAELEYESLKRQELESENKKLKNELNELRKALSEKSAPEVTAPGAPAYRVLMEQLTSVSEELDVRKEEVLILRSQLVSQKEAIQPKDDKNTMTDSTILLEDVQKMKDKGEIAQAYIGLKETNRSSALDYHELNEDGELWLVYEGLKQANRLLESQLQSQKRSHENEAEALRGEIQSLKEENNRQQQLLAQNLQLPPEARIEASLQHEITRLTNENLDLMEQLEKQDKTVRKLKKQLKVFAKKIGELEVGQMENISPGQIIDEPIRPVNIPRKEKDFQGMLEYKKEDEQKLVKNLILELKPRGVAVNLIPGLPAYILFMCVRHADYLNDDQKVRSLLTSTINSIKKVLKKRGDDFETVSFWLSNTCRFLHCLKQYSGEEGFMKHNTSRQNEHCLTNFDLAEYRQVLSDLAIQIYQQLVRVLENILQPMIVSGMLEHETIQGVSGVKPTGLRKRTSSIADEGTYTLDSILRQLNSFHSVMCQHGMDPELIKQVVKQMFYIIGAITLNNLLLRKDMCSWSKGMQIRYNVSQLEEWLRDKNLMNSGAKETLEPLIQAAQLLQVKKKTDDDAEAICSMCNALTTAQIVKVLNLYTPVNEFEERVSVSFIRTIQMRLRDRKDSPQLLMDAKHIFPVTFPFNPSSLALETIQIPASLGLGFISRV
# Sequence of A0A087WWP8 (Q5VWQ0 whole entry): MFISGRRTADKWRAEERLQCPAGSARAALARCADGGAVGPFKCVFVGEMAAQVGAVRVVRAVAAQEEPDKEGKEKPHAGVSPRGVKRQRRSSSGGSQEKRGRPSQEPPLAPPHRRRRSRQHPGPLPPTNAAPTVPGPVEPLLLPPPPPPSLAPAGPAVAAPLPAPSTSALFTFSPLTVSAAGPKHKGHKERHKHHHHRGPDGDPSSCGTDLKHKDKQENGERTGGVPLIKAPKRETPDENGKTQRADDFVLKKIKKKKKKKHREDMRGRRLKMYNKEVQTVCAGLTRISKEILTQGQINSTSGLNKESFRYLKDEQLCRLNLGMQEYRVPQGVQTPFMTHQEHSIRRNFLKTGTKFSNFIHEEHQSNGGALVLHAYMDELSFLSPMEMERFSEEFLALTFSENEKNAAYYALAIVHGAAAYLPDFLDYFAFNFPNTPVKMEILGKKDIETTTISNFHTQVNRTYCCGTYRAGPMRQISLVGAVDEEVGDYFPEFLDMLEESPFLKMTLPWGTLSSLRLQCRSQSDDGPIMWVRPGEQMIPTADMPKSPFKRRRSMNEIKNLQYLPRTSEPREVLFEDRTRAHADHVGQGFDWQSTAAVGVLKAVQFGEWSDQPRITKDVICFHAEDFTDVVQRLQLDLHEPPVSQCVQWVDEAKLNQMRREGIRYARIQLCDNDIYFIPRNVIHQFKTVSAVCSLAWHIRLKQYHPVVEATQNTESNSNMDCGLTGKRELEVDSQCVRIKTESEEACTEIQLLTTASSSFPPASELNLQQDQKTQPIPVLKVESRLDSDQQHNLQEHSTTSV
# Sequence of A0A087WXC5|O95299|H7C2X4 (O95299 whole entry, one chain of several): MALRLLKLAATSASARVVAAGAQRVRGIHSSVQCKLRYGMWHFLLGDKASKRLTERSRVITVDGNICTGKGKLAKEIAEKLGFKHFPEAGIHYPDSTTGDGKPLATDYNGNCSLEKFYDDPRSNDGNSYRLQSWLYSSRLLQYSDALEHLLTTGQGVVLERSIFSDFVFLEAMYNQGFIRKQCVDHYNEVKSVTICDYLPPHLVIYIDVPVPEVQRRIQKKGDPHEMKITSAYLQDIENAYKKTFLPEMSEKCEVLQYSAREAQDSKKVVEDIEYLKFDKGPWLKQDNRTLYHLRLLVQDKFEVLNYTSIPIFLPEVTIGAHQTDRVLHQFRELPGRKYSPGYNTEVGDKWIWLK
structure (smiles),measurement,setting,value
Nc1ncnc2c1ncn2[C@@H]1O[C@H](COP(=O)(O)OP(=O)(O)OP(=O)(O)O)[C@@H](O)[C@H]1O [adenosine triphosphate],NP40-soluble protein abundance,[1]; concentration: 1mM,0.986 ± 0.023
same,NP40-soluble protein abundance,[1]; concentration: 2mM,0.927 ± 0.014
same,NP40-soluble protein abundance,[1]; concentration: 4mM,1.1 ± 0.016
same,NP40-soluble protein abundance,[1]; concentration: 6mM,1.06 ± 0.022
same,NP40-soluble protein abundance,[1]; concentration: 8mM,1.14 ± 0.13
same,NP40-soluble protein abundance,[1]; concentration: 10mM,1.18 ± 0.18
same,NP40-soluble protein abundance,[2]; concentration: 1mM,1.09 ± 0.039
same,NP40-soluble protein abundance,[2]; concentration: 2mM,1.05 ± 0.029
same,NP40-soluble protein abundance,[2]; concentration: 4mM,0.98 ± 0.11
same,NP40-soluble protein abundance,[2]; concentration: 6mM,0.965 ± 0.086
same,NP40-soluble protein abundance,[2]; concentration: 8mM,0.976 ± 0.082
same,NP40-soluble protein abundance,[2]; concentration: 10mM,0.989 ± 0.074
same,NP40-soluble protein abundance,[3]; concentration: 1mM,1.2 ± 0.1
same,NP40-soluble protein abundance,[3]; concentration: 2mM,1.37 ± 0.1
same,NP40-soluble protein abundance,[3]; concentration: 4mM,1.59 ± 0.11
same,NP40-soluble protein abundance,[3]; concentration: 6mM,1.69 ± 0.18
same,NP40-soluble protein abundance,[3]; concentration: 8mM,2.15 ± 0.14
same,NP40-soluble protein abundance,[3]; concentration: 10mM,2.32 ± 0.22
same,NP40-soluble protein abundance,[4]; concentration: 1mM,1.02 ± 0.043
same,NP40-soluble protein abundance,[4]; concentration: 2mM,0.975 ± 0.072
same,NP40-soluble protein abundance,[4]; concentration: 4mM,0.984 ± 0.062
same,NP40-soluble protein abundance,[4]; concentration: 6mM,0.982 ± 0.024
same,NP40-soluble protein abundance,[4]; concentration: 8mM,0.973 ± 0.07
same,NP40-soluble protein abundance,[4]; concentration: 10mM,0.993 ± 0.052
same,NP40-soluble protein abundance,[5]; concentration: 1mM,1.48 ± 0.058
same,NP40-soluble protein abundance,[5]; concentration: 2mM,1.53 ± 0.045
same,NP40-soluble protein abundance,[5]; concentration: 4mM,1.61 ± 0.043
same,NP40-soluble protein abundance,[5]; concentration: 6mM,1.68 ± 0.048
same,NP40-soluble protein abundance,[5]; concentration: 8mM,1.68 ± 0.069
same,NP40-soluble protein abundance,[5]; concentration: 10mM,1.69 ± 0.063
same,NP40-soluble protein abundance,[6]; concentration: 1mM,1.509 ± 0.011
same,NP40-soluble protein abundance,[6]; concentration: 2mM,1.65 ± 0.068
same,NP40-soluble protein abundance,[6]; concentration: 4mM,1.89 ± 0.099
same,NP40-soluble protein abundance,[6]; concentration: 6mM,2.14 ± 0.2
same,NP40-soluble protein abundance,[6]; concentration: 8mM,2.31 ± 0.075
same,NP40-soluble protein abundance,[6]; concentration: 10mM,2.4 ± 0.13
same,NP40-soluble protein abundance,[7]; concentration: 1mM,1.03 ± 0.024
same,NP40-soluble protein abundance,[7]; concentration: 2mM,1.02 ± 0.033
same,NP40-soluble protein abundance,[7]; concentration: 4mM,0.982 ± 0.034
same,NP40-soluble protein abundance,[7]; concentration: 6mM,1 ± 0.022
same,NP40-soluble protein abundance,[7]; concentration: 8mM,1.02 ± 0.023
same,NP40-soluble protein abundance,[7]; concentration: 10mM,1 ± 0.034
same,NP40-soluble protein abundance,[8]; concentration: 1mM,2.94 ± 0.086
same,NP40-soluble protein abundance,[8]; concentration: 2mM,2.89 ± 0.071
same,NP40-soluble protein abundance,[8]; concentration: 4mM,2.94 ± 0.14
same,NP40-soluble protein abundance,[8]; concentration: 6mM,2.96 ± 0.19
same,NP40-soluble protein abundance,[8]; concentration: 8mM,2.96 ± 0.088
same,NP40-soluble protein abundance,[8]; concentration: 10mM,2.84 ± 0.062
same,NP40-soluble protein abundance,[9]; concentration: 1mM,0.979 ± 0.055
same,NP40-soluble protein abundance,[9]; concentration: 2mM,0.996 ± 0.054
same,NP40-soluble protein abundance,[9]; concentration: 4mM,0.993 ± 0.097
same,NP40-soluble protein abundance,[9]; concentration: 6mM,0.988 ± 0.094
same,NP40-soluble protein abundance,[9]; concentration: 8mM,0.959 ± 0.066
same,NP40-soluble protein abundance,[9]; concentration: 10mM,0.956 ± 0.029
